Measurements as given in PubChem BioAssay AID1159580 (chemical genetic matrix, 2015).
The campaign covered roughly 5,500 compounds. About 2,000 (36%) were called active. About 18% were inconclusive and are not listed. Cut-off read from the data, not from the text of the source: active = normalized growth mostly below about 0.91 (no sharp cut-off); inconclusive = no clear call, values can overlap the other calls; inactive = mostly above about 0.92. The list shows a part of the results.

Experiment: chemical genetic growth profiling, strain panel (AID 1159580);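 note: tested at 20 µM; growth read once vehicle control cultures reached saturation at 30 °C; 1 = growth at the plate median or of vehicle wells; lower values mean less growth of the strain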
Conditions: S. cerevisiae deletion strains, growth OD
[1] = locus YAL040C, strain CLN3, hits give low values
[2] = locus YCL061C, strain MRC1 (second series), hits give low values
[3] = locus YDR363W, strain ESC2, hits give low values
[4] = locus YER002W, strain NOP16, hits give low values
[5] = locus YMR307W, strain GAS1, hits give low values
[6] = locus YNL175C, strain NOP13, hits give low values
[7] = locus YNL197C, strain WHI3, hits give low values
[8] = locus YNL224C, strain SQS1, hits give low values
[9] = locus YOR083W, strain WHI5 (second series), hits give low values
[10] = locus YPL055C, strain LGE1, hits give low values
[11] = locus YGR229C, strain SMI1, hits give low values
[12] = locus YJR075W, strain HOC1, hits give low values
[13] = locus YNL128W, strain TEP1, hits give low values
[14] = locus YNL153C, strain GIM3, hits give low values
[15] = locus YPL241C, strain CIN2, hits give low values

Measured: normalized growth

C=CCN1C[C@@H](C)N([C@H](c2ccc(C(=O)N(CC)CC)cc2)c2cccc(OC)c2)C[C@@H]1C
inactive: [1] 1.04 | [2] 1 | [3] 0.992 | [4] 0.999 | [5] 1.03 | [6] 0.995 | [7] 1.01 | [8] 1.02 | [9] 1.02 | [10] 1.01

CP(=O)(O)C1=CCNCC1
inactive: locus YAL013W, strain DEP1, hits give low values 1.03 | [1] 1 | [2] 1 | [3] 0.997 | [4] 0.997 | [11] 1.02 | [12] 1.01 | [5] 1 | [13] 0.996 | [14] 0.999 | [6] 1.01 | [7] 1.02 | [8] 1.01 | locus YNL322C, strain KRE1, hits give low values 1.01 | [9] 0.987 | [15] 1

O=c1onc2cnc3ccccc3n12
inactive: [1] 0.984 | [2] 0.983 | [3] 0.893 | [4] 1 | [11] 0.939 | [12] 0.958 | [5] 0.977 | [13] 0.967 | [6] 0.999 | [7] 0.989 | [8] 0.987 | [9] 0.961 | [15] 0.999
active: [14] 0.777 | [10] 0.801
